Most compounds without a hit are left out; they make up all but 0.44% or so of the library.
PolyA inhibitor = blocks polyadenylation in yeast reporter cells; AID 1875; activity score, % at 12 µM; hit rate 0.02% among 300,000; S. cerevisiae SKY197-pL101 polyadenylation reporter, beta-gal luminescence; efflux-impaired pdr1/pdr3 knockout yeast; score 100 = 6 SD above DMSO;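 active = lowest replicate activity score at least 50, where 100 means six control SD above control mean; inconclusive = lowest score under 50 but half or more replicates reach 50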;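 note: yeast exposed to compound for 9 h at 30 °C; higher score means more reporter readthrough which indicates perturbed polyadenylation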
GASC-1 inh = blocks human GASC-1 demethylase activity | GST-JMJD2C(1-420) H3K9me3 demethylation, DELFIA europium | inhibition, % at 2.35 µM | hit rate 0.069% among 330,000 | AID 2099;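 active = more than half of a compound's replicate wells show inhibition beyond 50%, single wells judged on their own value; inconclusive = some, but no more than half, of replicates pass 50% inhibition; inactive = no replicate passes 50% inhibition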;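 note: signal counts dimethyl H3K9 product captured on neutravidin plate; 0% = median of DMSO wells and 100% = 0.3 times that DMSO median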
Target sequence (Q9H3R0 1-420 limits assumed): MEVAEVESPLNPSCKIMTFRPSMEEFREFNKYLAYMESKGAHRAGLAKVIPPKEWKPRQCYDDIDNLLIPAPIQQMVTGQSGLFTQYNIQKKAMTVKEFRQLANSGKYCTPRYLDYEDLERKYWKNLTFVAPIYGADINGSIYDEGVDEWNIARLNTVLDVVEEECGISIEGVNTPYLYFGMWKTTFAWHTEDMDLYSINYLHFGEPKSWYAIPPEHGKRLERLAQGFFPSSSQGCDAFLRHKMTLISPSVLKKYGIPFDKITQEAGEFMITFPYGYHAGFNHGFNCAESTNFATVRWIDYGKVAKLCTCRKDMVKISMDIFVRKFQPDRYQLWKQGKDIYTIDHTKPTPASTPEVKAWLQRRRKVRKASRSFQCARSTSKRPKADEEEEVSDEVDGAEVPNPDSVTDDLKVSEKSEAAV
VLA-4 inh = inhibition in a human VLA-4 binding assay. inhibition, % (about 7 µM as worked out from the volumes in the protocol). P13612. hit rate 0.2% among 330,000. VLA-4 expressing cells, ligand binding flow cytometry; in the data active = inhibition above about 50%
ABCB6 inh MLPCN = human ABCB6 transporter inhibition; Q9NP58; K562-ABCB6 porphyrin accumulation, flow cytometry, 1 h; stronger effect = lower value; fluorescence ratio to DMSO, % at 10 µM; hit rate 0.19% among 360,000; AID 602162;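 active = fluorescence ratio to DMSO below 75%, the collection mean minus 3 SD; inconclusive = too few cells collected in the well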;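 note: signal is porphyrin accumulated inside mitochondria; 100% equals median channel fluorescence of DMSO control wells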
ABCB6 blocker 1 = blocks the human ABCB6 transporter; shares compounds with ABCB6 inh MLPCN; K562-ABCB6 porphyrin accumulation, flow cytometry, 1 h; stronger effect = lower value; ratio response (% of DMSO), % at 10 µM; 700 tested, under 10 active;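 active = repeat-averaged ratio response below 75% of DMSO, the collection mean minus 3 SD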;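 note: median porphyrin fluorescence at 575 nm with 488 nm excitation from mitochondria; lower ratio means less porphyrin signal so ABCB6 inhibition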
* marks the source's active call; other numbers are inactive results; ? = inconclusive; . = not tested or not shown.

SMILES | PolyA inhibitor | GASC-1 inh | VLA-4 inh | ABCB6 inh MLPCN | ABCB6 blocker 1
COc1ccc(CC(=O)Nc2c3c(nn2-c2ccccc2C)CS(=O)C3)cc1 (stereo not drawn) | 4.1 | -6.3 | -1.6 | 59.0* | 99.0
Cc1ccc2[nH]c3c(Cl)ncnc3c2c1 | -60.8 | -6.5 | 3.0 | 86.0 | .
Cc1ccc(/C=C/C(=O)OC(C)C(=O)Nc2ccc(Cl)cn2)o1 (stereo not drawn) | -4.9 | 7.4 | 13.7 | 100.0 | .
NC(=O)c1cc2ccccc2o/c1=N\NC(=O)c1ccncc1 | 10.2 | -9.2 | 1.7 | 93.0 | .
CCCNC(=O)COC(=O)c1ccccc1C(=O)c1ccc(Cl)c([N+](=O)[O-])c1 | -1.6 | 10.3 | 11.5 | 57.0* | 93.0
CCc1nc2ccc(C(=O)NCCc3ccccn3)cn2c1N(C)Cc1nccs1 | . | . | . | 104.0 | .
CCN(CC)C(=O)C1=C(C)N(Cc2ccccc2)C(=O)C(CC(=O)NCc2cccs2)C1 (stereo not drawn) | . | . | . | 96.0 | .
Cc1ccc(N2CCN(C(=O)c3ccccc3Br)CC2)c(C)c1 | -0.2 | 10.1 | 1.7 | 96.0 | .
CC(=O)Nc1cccc(-c2ccnc3c2CC(C)(C(=O)Nc2cccc(C(F)(F)F)c2)O3)c1 (stereo not drawn) | . | . | . | 103.0 | 97.0
Cc1cc(NN)nc(NS(=O)(=O)c2ccccc2Cl)n1 | 6.5 | 8.3 | -10.6 | 98.0 | .
CC(C)NC(=O)N(C)C[C@H]1Oc2c(NS(=O)(=O)c3cccs3)cccc2C(=O)N([C@H](C)CO)C[C@@H]1C | . | -10.7 | 23.9 | 101.0 | .
CCOC(=O)C(C)NC(=O)CCc1nnc2ccc(N3CCCCC3)nn12 (stereo not drawn) | 16.5 | -1.4 | 1.6 | 90.0 | 98.0
CCOC(=O)c1c(N)nn(C(=O)c2ccccc2F)c1-c1ccc(OC)cc1 | -13.5 | -4.6 | 3.3 | 99.0 | .
CC1(C(=O)NS(=O)(=O)c2cccs2)CCN1C(=O)C1(c2ccc(Cl)cc2)CCC1 (stereo not drawn) | . | . | . | 95.0 | 100.0
CC1CCN(c2ccc3nnc(CCC(=O)N4CCN(c5ccccc5F)CC4)n3n2)CC1 | -7.3 | 12.7 | 4.6 | 96.0 | .
COc1nc(C)nc2c1sc(=S)n2C | -18.8 | 19.0 | -0.7 | 80.0 | .
CC(Oc1ccc2c3c(c(=O)oc2c1)CCCC3)C(=O)NCc1cccnc1 (stereo not drawn) | 2.9 | 5.9 | 2.2 | 58.0* | 101.0
Cc1cnc(C(=O)OCc2ccc(Br)cc2)cn1 | 21.5 | -29.2 | -8.9 | 73.0* | 104.0
O=C(CCNS(=O)(=O)c1ccccc1C(F)(F)F)NCCCSc1ccccc1 | -13.6 | 15.5 | 16.7 | 97.0 | .
CC1(C(=O)NS(=O)(=O)c2cccs2)CCN1C(=O)C1(c2ccc(Cl)cc2)CC1 (stereo not drawn) | . | . | . | 102.0 | .
c1ccc(CN2CCC(N3CCC(N4CCCCCC4)CC3)CC2)cc1 | -12.9 | 3.8 | 4.8 | 99.0 | .
O=C(NCc1ccc(F)cc1Cl)C1CCN(S(=O)(=O)N2CCC3(CC2)OCCO3)CC1 | -4.6 | -10.8 | 3.7 | 69.0* | 96.0
CC1(C(=O)NS(=O)(=O)c2ccccc2Cl)CCN1C(=O)C1(c2ccc(Cl)cc2)CC1 (stereo not drawn) | . | . | . | 94.0 | 96.0
O=C(Nc1cccnc1)C1Cc2c(-c3ccco3)ccnc2O1 (stereo not drawn) | . | . | . | 74.0* | 97.0
Cc1nc2c(C(=O)N3CCOCC3)cnn2c(C)c1Cc1cccc(Cl)c1 | -3.5 | -0.8 | -13.3 | . | 98.0
SMILES | PolyA inhibitor | GASC-1 inh | VLA-4 inh | ABCB6 inh MLPCN | ABCB6 blocker 1
CC(C)(C)c1ccc(CC(=O)N2CCC2(C)C(=O)NS(=O)(=O)c2cccc(F)c2)cc1 (stereo not drawn) | . | . | . | 98.0 | 102.0
COc1cccc(-c2nnc(-c3ccco3)o2)c1 | 2.1 | 3.8 | 7.2 | 67.0* | 97.0
CCc1ccc(CNC(=O)C2Cc3cc(S(=O)(=O)N4CCCC4)ccc3N2C(C)=O)cc1 (stereo not drawn) | -7.0 | 2.6 | 2.9 | 5.0* | 99.0
CCOC(=O)C1CCN(S(=O)(=O)c2ccc(NC(=O)OC)cc2)CC1 | 16.9 | 2.4 | -4.5 | 109.0 | 98.0
CCOCCCNC(=O)CCc1nnc2ccc(N3CCCCC3)nn12 | 7.7 | -0.3 | 2.0 | 98.0 | 100.0
CC(=O)c1c(C)[nH]c(C(=O)OCC(=O)NCc2ccc3c(c2)OCO3)c1C | . | 11.1 | -0.9 | 120.0 | .
CC(C)(C)NC(=O)C(=O)N/N=C/c1ccc(Br)cc1 | -4.9 | 8.8 | -0.5 | 101.0 | .
Cc1cc(C)c(Cc2c(C)nc3c(C(=O)NCc4ccco4)cnn3c2C)c(C)c1 | -12.3 | 7.9 | . | 95.0 | 99.0
O=C(NCc1ccco1)c1cnn2c(C(F)F)cc(-c3ccccc3)nc12 | -5.6 | -7.4 | -0.3 | 96.0 | .
CC(C)(C)c1ccc(Cn2nnc3c(=O)[nH]c(C4CCN(C(=O)c5ccco5)CC4)nc32)cc1 | 10.1 | -15.2 | . | 94.0 | 100.0
CC1CCN(c2ccc3nnc(CCC(=O)NCCCOC(C)C)n3n2)CC1 | 3.6 | 11.2 | 4.7 | 99.0 | 99.0
C=CCn1c(SCC(=O)Nc2ccc3c(c2)CCC3)nc2ccccc2c1=O | 10.0 | 4.7 | -6.2 | 102.0 | .
O=C(CSc1ccc2ccccc2c1Br)Nc1cccc(S(=O)(=O)NC2=NCCCCC2)c1 | -3.2 | -5.2 | -0.5 | 67.0* | 99.0
O=C(c1cc(-c2ccccn2)nc2c(Cl)cccc12)N1CCN(S(=O)(=O)c2ccccc2)CC1 | 20.7 | -1.4 | -8.2 | 104.0 | .
O=c1oc(-c2ccccc2)nc2c1C1(CCCCC1)Cc1ccccc1-2 | 7.8 | -8.5 | -4.6 | 105.0 | .
O=C(c1ccco1)N1CCC(c2nc3c(nnn3Cc3c(Cl)cccc3Cl)c(=O)[nH]2)CC1 | -5.3 | -10.8 | -5.4 | 97.0 | 103.0
COC(CNC(=O)c1cnn2c(C)c(Cc3ccccc3)c(C)nc12)OC | -20.8 | 2.6 | -1.3 | 92.0 | 96.0
Cc1cnc(C(=O)OCc2ccc(C#N)cc2)cn1 | -3.7 | 0.0 | -3.0 | 101.0 | .
Clc1nnc(Cl)c2c1ncn2Cc1ccccc1 | 17.8 | -7.8 | 2.4 | 73.0* | 100.0
O=c1c2ccccc2c(-c2ccccc2)nn1-c1cc(Cl)ccc1[N+](=O)[O-] | -23.1 | 0.1 | 4.6 | 73.0* | 100.0
CCCCn1c(N)c(N(CCOC)C(=O)CSc2nnc(-c3ccc(C(C)(C)C)cc3)n2N)c(=O)[nH]c1=O | 5.8 | 13.2 | -2.3 | 104.0 | .
CCCCN(C(=O)c1cc(-c2ccncc2)nc2ccccc12)c1c(N)n(CC(C)C)c(=O)[nH]c1=O | . | -2.2 | 2.7 | 51.0* | 100.0
COc1cc2c(cc1OC)CN(C(=O)CN1C(=O)NC3(CCCCC3C)C1=O)CC2 (stereo not drawn) | . | . | . | 98.0 | .
COCc1cc(C)nc(SCC(=O)N2CCC(C)CC2)c1C#N | 21.0 | 39.0 | -1.1 | 58.0* | 102.0
COc1cccc(CNS(=O)(=O)c2cn(C)cn2)c1 | -6.2 | 0.1 | 31.6 | 8.0* | 104.0
O=C(CC1SC(N2CCCCC2)=NC1=O)Nc1cccc(C(F)(F)F)c1 (stereo not drawn) | 13.5 | 1.0 | 0.2 | 101.0 | .
CCn1c(=O)n(CC)c2cc(N3CCCC3)c(NC(=O)c3ccccc3C)cc21 | -12.3 | -26.9 | 1.4 | 64.0* | 98.0
Cn1c(CNS(=O)(=O)c2ccc(F)cc2)n[nH]c1=S | -2.4 | -22.1 | 16.8 | 94.0 | .

Screening results deposited in PubChem by several laboratories.
